Many of the other results were omitted from the sample, so hits are more common in it than they were.
ERK EGF inh: blocks ERK signaling stimulated by EGF. Potency, µM (titrated, usually from 11.5 µM), actives largely listed as inhibitors. HEK293-V1b, EGF-stimulated phospho-ERK AlphaScreen. 0.41% of 130,000 active; active = well fitted inhibition curve with a large enough effect; note: nearly all actives have a fitted effect of over 55% in size
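HEK293 cells stably expressing V1b receptor, serum-reduced (1% FBS) overnight, got compound for 30 min at 37C, then 25 nM EGF for 5 min. Lysate phospho-ERK read by AlphaScreen SureFire; AC50 from Hill fits.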
Each line names hits and unclear results; the compound was inactive in the other large screens; ! = not confirmed by another sample.

N=C(C[C@@H](O)COc1ccccc1-c1ccccc1)N1CCCCC1	none
Clc1ccccc1CNc1ncnc2nc[nH]c12	none
N[C@@H](CSS(=O)(=O)O)C(=O)O	none
Cn1cccc1C(=O)N1CCC2(CCCN(Cc3ccccc3)C2)CC1	none
CCN(CC)CCCNC(=O)c1cc2c(Cl)nc3ccccc3c2s1	none
NC(=NCCCCCCN=C(N)/N=C(\N)Nc1ccc(Cl)cc1)/N=C(\N)Nc1ccc(Cl)cc1	ERK EGF inh 22.4µM!
CN=c1scc(-c2ccco2)n1/N=C/c1ccc(O)c(O)c1	none
CC1CCCN(CCCNC(=O)c2cc3c(Cl)nc4ccccc4c3s2)C1 (stereo unspecified)	none
CN(C)c1ccc(C(=S)Nc2ccccc2)cc1	none
COc1ccccc1NC1=C(Cl)C(=O)N(c2ccccc2)C1=O	none
COc1cccc(CS(=O)(=O)c2nnnn2CC(C)C)c1	none
COc1cc2ncnc(NCCCN3CCOCC3)c2cc1OC	none
CCN(CC)S(=O)(=O)c1cccc(NC(=O)c2ccc(Br)cc2)c1	ERK EGF inh 14.1µM
COc1ccc(C(=O)/C=C/c2ccccc2)c(O)c1	none
COc1ccc(CCNc2ncnc3sccc23)cc1OC	none
C[C@@H]1C[C@](C)(C(=O)c2ccco2)C=C1c1ccco1	none
CO[C@]12C(COC(N)=O)C3=C(C(=O)C(C)=C(N)C3=O)N1CC1NC12 (stereo partly specified)	none
COc1cccc(C(=O)Oc2ccccc2/C=C\C(=O)c2cc3ccccc3o2)c1	none
COC(=O)C(C(=O)OC)[C@@H](NC(=O)OCc1ccccc1)c1ccccc1	none
CN(CCCNC(=O)c1cc2c(Cl)nc3ccccc3c2s1)Cc1ccccc1	ERK EGF inh 25.1µM
CN=c1scc(-c2ccccc2F)n1/N=C/c1ccc(O)c(O)c1O	ERK EGF inh 28.2µM
COC(=O)N[C@@H](CCc1ccccc1)/C(C(=O)OC)=C(\C)NCc1ccccc1	none
CCN(CC)S(=O)(=O)c1cccc(NC(=O)c2cncc(Br)c2)c1	none
C=C(Nc1ccc(OC)cc1)C(=O)OC	none
CC1=CC(=O)C2=C(C)C[C@H](OC(=O)Cc3ccccc3)C3[C@H](OC(=O)[C@H]3C)C12 (stereo partly specified)	none
Cc1nc(N2CCOCC2)c2nc(-c3ccccc3)n(CC(C)(C)CN(C)C)c2n1	none
CC(C)N=C(N)/N=C(\N)Nc1ccc(Cl)cc1	none
COc1cc(/C=C\C(=O)N2CCC=CC2=O)cc(OC)c1OC	none
CCCC1CC(C(=O)N[C@H](C(C)O)C2OC(SC)[C@@H](O)C(O)C2O)N(C)C1 (stereo partly specified)	none
Cc1onc(-c2ccccc2)c1C(=O)N/N=C/c1ccco1	none
CC1CC2(C)Oc3ccccc3C3OCC1(COC(=O)Nc1ccccc1)C(C)C32 (stereo unspecified)	none
COc1ccccc1NC(=S)N(c1ccccc1)C(C)C	none
COc1ccc(NC(=O)N2CCCC3(CCN(S(C)(=O)=O)CC3)C2)cc1	none
CN=c1scc(-c2ccccc2F)n1/N=C/c1ccc[nH]1	none
COc1ccc(CNc2ncnc3c2[nH]c2cc(OC)c(OC)cc23)cc1	none
COc1cc2ncnc(NCc3ccc(C)o3)c2cc1OC	ERK EGF inh 28.2µM
N#Cc1ccc(CN2CCC3(CC2)CCN(S(=O)(=O)c2ccccc2)CC3)cc1	none
Cc1ccccc1-c1nc(NC2CCNCC2)c2ccccc2n1	none
Cc1onc(-c2ccccc2)c1C(=O)N/N=C/c1cccc(O)c1	none
COc1cccc(-c2ccc3ncnc(NCc4ccccc4OC)c3c2)c1	none
COC(=O)C(C(=O)OC)C(Cc1cc(F)cc(F)c1F)NC=O (stereo unspecified)	none
COc1ccc(N=c2oc3cc(O)ccc3cc2C(=O)Nc2ccccn2)cc1OC	ERK EGF inh 28.2µM
COc1cccc(Cn2c(=O)c(-c3cccc(C#N)c3)nc3cnc(Nc4ccccc4)nc32)c1	none
COc1ccc(NC(=O)c2cc3cccc(OC)c3oc2=Nc2ccc(C(=O)O)cc2)cc1OC	none
COc1cc2ncnc(NCc3ccc(Cl)cc3)c2cc1OC	ERK EGF inh 2.24µM
Cc1ccc(-c2cc(C(=O)Nc3ccccn3)c3ccccc3n2)o1	none
OB(O)c1ccc(Cl)s1	none
COc1ccccc1-c1ccc2ncnc(NCc3cccnc3)c2c1	none
COc1cccc([C@@H]2Oc3ccc(OC)cc3C(=O)[C@H]2OC(=O)NS(=O)(=O)c2ccc(C)cc2)c1	none
Cc1ccc(O)c(C(=O)c2cc(C#N)c3nc4ccccc4n3c2)c1	ERK EGF inh 31.6µM
COc1cc2ncnc(NCc3ccccc3Cl)c2cc1OC	ERK EGF inh 1.26µM
CN(C)c1ccc(/C=N/NC(=O)c2ccccn2)cc1	none
COC1=C(Nc2ccccc2OC)C(=O)c2ccccc2C1=O	ERK EGF inh 14.1µM
Cc1ccc(O)c(C(=O)c2cc(C#N)c(=O)n(Cc3ccccc3)c2)c1	none
CN(C)c1ccc(NC(=S)c2ccccn2)cc1	ERK EGF inh 20µM
COc1ccc(O)c(C(=O)/C=C/c2cc3ccccc3o2)c1	ERK EGF inh 25.1µM
CCOC(=O)/C=C/CCC/C=C/C(=O)c1ccccc1	none
NNC(=S)Nc1ccc(Cl)cc1	none
Cc1onc(-c2ccccc2)c1C(=O)N/N=C/C=C/c1ccccc1	ERK EGF inh 17.8µM
Cc1ccc(O)c(C(=O)c2cc(C#N)c(=O)n(C(C)c3ccccc3)c2)c1 (stereo unspecified)	none

Compound activity from PubChem.
